Experiment [1] in a line: Confirmatory screen NINDS Rhodamine qHTS for Zika virus inhibitors (AID 1347161). Also: nearly all actives have a fitted effect of over 60% in size. Also: potency is read from the fitted curve at half-maximal effect.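 As to activity change, negative = inhibition: purified Zika NS2B-NS3 protease with linked NS2B cofactor domain and Rhodamine110 peptide substrate; plate controls were no-inhibitor control for no effect and no-enzyme control for full effect.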 An outline of the steps:
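Each compound, titrated, sat 15 min with 25 nM linked protease before 1.5 microM Rhodamine110 substrate went in. Fluorescence gain over the next 15 min, in pH 8.0 Tris with Tween 20, gave Hill-fitted curves.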

A short description of experiment [2]: Vero cells viability qHTS for Zika virus inhibitors (AID 1347167). Also: potency is read from the fitted curve at half-maximal effect. Put shortly:
(§1)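 Counter-screen for cytotoxicity of hits from NS2B-NS3 protease qHTS. Overnight-attached cells (2.5 x 10^5 cells/mL, DMEM/4% FBS) were dosed in titration, incubated 24 to 48 hours, then assayed by CellTiter Glo.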

Experiment [3] can be described thus: HepG2 cells viability qHTS for Zika virus inhibitors (AID 1347168). Also: potency is read from the fitted curve at half-maximal effect. An outline of the steps: as §1
Experiment [4] in a line: qHTS to identify inhibitors of the type 1 interferon - major histocompatibility complex class I in skeletal muscle: primary screen against the NCATS Pharmaceutical Collection (AID 1347407).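 Also: luminescence of HiBiT knocked into endogenous HLA-B as interferon-induced MHC class I level; % is scaled to controls: 0 for no effect and ±100 for the full control effect.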 Put shortly: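 A qHTS format is used: 8-point, 1:5 compound series with 46 uM top final concentration, applied alongside 4 ng/ml IFN-beta to HLA-B*08:01-HiBiT knock-in myoblasts. Luminescence is measured after 24 h treatment.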

Experiment [5] is described as follows: qHTS to identify inhibitors of the type 1 interferon - major histocompatibility complex class I in skeletal muscle: primary screen against the NCATS Mechanism Interrogation Plate v5.0 (MIPE) Libary (AID 1347411). Also: nearly all actives have a fitted effect of over 65% in size. Also: potency is read from the fitted curve at half-maximal effect.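 As to activity change, negative = inhibition: plate controls were vehicle for no effect and reference inhibitor for full effect.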 An outline of the steps:
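Immortalized human C25cl48 myoblasts with HiBit knocked into endogenous HLA-B*08:01 were stimulated with 4.0 ng/ml IFN-beta and exposed to compounds (11-point 1:3 titration, top 46 uM final) for 24 hrs at 37 C; HiBiT lytic luminescence measured.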

The target of experiment [6] is Protein phosphatase 1D (Homo sapiens) (UniProt O15297). The experiment can be described thus: RapidFire Mass Spectrometry qHTS Assay for Modulators of WT P53-Induced Phosphatase 1 (WIP1) (AID 1347424).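 Also: amount of dephosphorylated VEPPL-S-QETFS peptide product formed by WIP1; plate controls were DMSO wells for no effect and GSK830371 inhibitor control at 10 µM for full effect.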 An outline of the steps: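 WIP1 (10 nM final) was preincubated 1 h at room temperature with compounds in Tris-HCl pH 7.5, 30 mM MgCl2, TCEP, EGTA, BSA; 2 uM VEPPL-pS-QETFS phosphopeptide was added for 5 min, quenched with formic acid, and dephosphorylated product quantified by RapidFire MS.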
Protein phosphatase 1D (Homo sapiens), sequence (O15297 whole entry, looked up): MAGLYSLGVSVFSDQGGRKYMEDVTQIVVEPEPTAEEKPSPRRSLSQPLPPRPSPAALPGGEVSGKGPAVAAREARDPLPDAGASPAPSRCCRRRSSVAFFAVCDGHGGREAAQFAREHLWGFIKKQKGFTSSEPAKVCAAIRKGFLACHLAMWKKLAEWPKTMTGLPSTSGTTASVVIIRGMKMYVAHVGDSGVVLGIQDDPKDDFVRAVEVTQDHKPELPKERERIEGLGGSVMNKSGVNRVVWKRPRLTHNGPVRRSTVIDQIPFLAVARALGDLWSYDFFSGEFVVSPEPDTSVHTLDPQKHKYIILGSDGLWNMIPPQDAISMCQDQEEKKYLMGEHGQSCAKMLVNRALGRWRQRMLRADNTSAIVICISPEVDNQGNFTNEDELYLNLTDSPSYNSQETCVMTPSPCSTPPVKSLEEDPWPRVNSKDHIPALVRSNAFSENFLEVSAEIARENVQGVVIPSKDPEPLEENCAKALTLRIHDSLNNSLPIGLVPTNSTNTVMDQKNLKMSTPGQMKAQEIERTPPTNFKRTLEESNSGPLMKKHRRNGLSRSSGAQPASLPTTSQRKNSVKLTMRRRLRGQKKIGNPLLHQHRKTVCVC

The target is the same in experiment [7]. The experiment can be described thus: Rhodamine-PBP qHTS Assay for Modulators of WT P53-Induced Phosphatase 1 (WIP1) (AID 1347425). Also: % of control where 0% means no effect. Put shortly:
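WIP1 (5 nM final) was preincubated with compound for 1 hour at room temperature. It then dephosphorylated 10 uM VEPPL-pS-QETFS peptide in Tris-HCl pH 7.5 with 30 mM MgCl2. Released Pi was detected by 10 uM Rh-PBP fluorescence (ex 525/em 598 nm) read at 1-min intervals for 11 min, as delta f1 - f0.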

The nature of experiment [8]: Primary qHTS for inhibitors of La Crosse Virus (LACV) - induced cell death in SH-SY5Y cells (AID 1508616).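 Also: top concentration of the series differs between compounds; 0% = infected DMSO wells and 100% = uninfected DMSO wells; higher means more rescue of cells from virus-induced death.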 An outline of the steps:
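Luminescent ATP readout (ATPLite 1step, 5 min room temperature) measured rescue from LACV-induced death after 6 days of infection at 0.01 MOI; normalized to infected DMSO wells and uninfected DMSO wells.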

Experiment [9] has as its target Calcium and integrin-binding protein 1 (Homo sapiens) (UniProt Q99828). The experiment can be described thus: Primary qHTS for Identification of Calcium Integrin Binding Protein 1 (CIB1) Competitor (AID 1508620).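 Also: GST tagged CIB1 binding a fluorescein labelled alphaIIb integrin peptide tracer; top concentration of the series differs between compounds; % is scaled to controls: 0 for no effect and ±100 for the full control effect.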 An outline of the steps:
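Fluorescence polarization competition: CIB1-GST (1 uM final) preincubated with compound 15 min at room temperature, then FITC-labeled alphaIIb peptide (100 nM final) added for another 15 min. Polarization read at Ex 480/Em 540.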

Experiment [10] can be described thus: Tertiary RLuc qRT-PCR qHTS assay for Zika virus inhibitors (AID 1347169). Also: nearly all actives have a fitted effect of over 55% in size. Also: potency is read from the fitted curve at half-maximal effect. Put shortly:
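Inhibition of ZIKV-RLuc replication in Vero cells, read as Renilla luminescence 1-1.5 hrs after live-cell substrate addition, following 48-72 hrs infection at MOI 1-2 in presence of compound.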

Experiment [11] addresses Lysine-specific demethylase 5B (Homo sapiens) (UniProt Q9UGL1). The experiment can be described thus: Optimization screen for KDM5B Histone Demethylases FDH coupled qHTS against the LOPAC library (AID 1347166). Also: 0% is about no effect. Particulars: KDM5B demethylation, FDH-coupled NADH fluorescence (FDH is formaldehyde dehydrogenase); at 57.5 µM (top of the series). An outline of the steps:
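KDM5BDeltaAP (200nM final) preincubated 10 min with compound, then 12.5uM H3K4Me3, 25uM a-ketoglutarate, ascorbate, Fe(II), NAD+ and FDH added; 50mM HEPES pH 7.5, 0.01% Tween-20. NADH fluorescence (340/450 nm) change over 30 min, room temperature.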

A short description of experiment [12]: qHTS to identify inhibitors of the type 1 interferon - major histocompatibility complex class I in skeletal muscle: primary screen against the NCATS LOPAC collection (AID 1347405).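 Also: lytic HiBiT luminescence reporting HLA-B protein level; % is scaled to controls: 0 for no effect and ±100 for the full control effect.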 Put shortly: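 Immortalized human C25cl48 myoblasts with HiBiT knocked into endogenous HLA-B*08:01 were stimulated with 4.0 ng/ml IFN-beta and given compounds in a 7-point, 1:4.3 titration from 46 uM final; after 24 hrs, lytic HiBiT luminescence was read.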

Experiment [13] in a line: qHTS for inhibitors of adenylyl cyclases using a fission yeast platform: a pilot screen against the NCATS LOPAC library (AID 1347410).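 Also: plate controls were DMSO vehicle for no effect and DPI positive control for full effect.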 Put shortly: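 Inhibition of GNAS-stimulated AC9 activity in S. pombe was inferred from derepression of a PKA-repressed fbp1-GFP reporter, measured as cytometric fluorescence after 18 h at 30C with compounds at up to 57 µM.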
Experiment [14] is described as follows: Validation qHTS assay for inhibitors of Activation Induced Cytidine Deaminase (AID): UDG Counterscreen signal (AID 1347427). Also: 0% is about no effect. An outline of the steps:
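Counterscreen read of UDG activity (2 U/mL, 4/3x) in the FRET deamination format with AID (1 uM, 4/3x), DJC20/DJC23 substrates (250 nM, 4x), 4 h at room temperature. NaOH stop, fluorescence at 560 ex/665 em.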

Experiment [15] has as its target Single-stranded DNA cytosine deaminase (Homo sapiens) (UniProt Q9GZX7). The experiment can be described thus: Validation qHTS assay for inhibitors of Activation Induced Cytidine Deaminase (AID): AID signal (AID 1347429). Also: % is scaled to controls: 0 for no effect and ±100 for the full control effect. An outline of the steps:
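AID and UDG were combined and compounds added at final up to 114 uM, then DJC20/DJC23 FRET substrate was added for 4 hr at room temperature. NaOH was then added for 30 min before fluorescence was read at 540/590 nm.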

The nature of experiment [16]: Counterscreen qHTS for small molecule stabilizers of the endoplasmic reticulum resident proteome: GLuc-NoTag assay (AID 1508627).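 Also: SH-SY5Y cells given compound then 100 nM thapsigargin to empty ER calcium; 0% = thapsigargin alone and -100% = DMSO vehicle control.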 Put shortly:
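SH-SY5Y cells stably expressing constitutively secreted GLuc (no SERCaMP tag) were pre-incubated 5 h, treated with compound for 19 h, then 100 nM thapsigargin for 4 h at 37C; medium GLuc read by coelenterazine luminescence.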

A short description of experiment [17]: Confirmatory qHTS for small molecule stabilizers of the endoplasmic reticulum resident proteome: Secreted ER Calcium Modulated Protein (SERCaMP) assay (AID 1508628).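 Also: SH-SY5Y cells given compound 16 h then thapsigargin 100 nM for 4 h; % is scaled to controls: 0 for no effect and ±100 for the full control effect; nearly all actives have a fitted effect of over 40% in size.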 Put shortly: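 We seeded SH-SY5Y-GLuc-SERCaMP cells, added compounds (three concentrations in the primary run, eleven up to 76.6 uM in confirmation), incubated 16 h, depleted ER calcium with thapsigargin, and read luciferase 4 h later.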

Several values for one entry are separate records, joined by “and”; a condition that tells them apart may be missing. Equal entries are not always repeated. Values without a mark were called inactive. Records with an inconclusive call do not appear. Activity calls are given as the source filed them. Calls follow the shape of the dose curve; as a rule, active = well fitted curve in the direction sought with a large enough effect; inconclusive = small, poorly fitted or top-dose-only effect, or another doubt; inactive = no such curve, though single readings can be large; an effect the other way counts as inactive or inconclusive.

Single-stranded DNA cytosine deaminase (Homo sapiens), sequence (Q9GZX7 whole entry, looked up): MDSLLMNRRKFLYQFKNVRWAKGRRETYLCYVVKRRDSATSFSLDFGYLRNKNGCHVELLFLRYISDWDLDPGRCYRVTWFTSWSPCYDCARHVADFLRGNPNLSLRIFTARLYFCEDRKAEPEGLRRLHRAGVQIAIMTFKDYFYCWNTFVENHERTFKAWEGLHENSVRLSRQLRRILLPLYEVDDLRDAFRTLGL
Calcium and integrin-binding protein 1 (Homo sapiens), sequence (Q99828 whole entry, looked up): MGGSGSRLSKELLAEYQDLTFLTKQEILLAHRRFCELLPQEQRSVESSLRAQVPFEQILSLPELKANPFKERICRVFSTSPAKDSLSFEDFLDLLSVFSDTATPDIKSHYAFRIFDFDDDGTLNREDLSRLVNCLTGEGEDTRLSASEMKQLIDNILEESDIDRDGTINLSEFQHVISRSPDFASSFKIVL
Lysine-specific demethylase 5B (Homo sapiens), sequence (Q9UGL1 whole entry, looked up): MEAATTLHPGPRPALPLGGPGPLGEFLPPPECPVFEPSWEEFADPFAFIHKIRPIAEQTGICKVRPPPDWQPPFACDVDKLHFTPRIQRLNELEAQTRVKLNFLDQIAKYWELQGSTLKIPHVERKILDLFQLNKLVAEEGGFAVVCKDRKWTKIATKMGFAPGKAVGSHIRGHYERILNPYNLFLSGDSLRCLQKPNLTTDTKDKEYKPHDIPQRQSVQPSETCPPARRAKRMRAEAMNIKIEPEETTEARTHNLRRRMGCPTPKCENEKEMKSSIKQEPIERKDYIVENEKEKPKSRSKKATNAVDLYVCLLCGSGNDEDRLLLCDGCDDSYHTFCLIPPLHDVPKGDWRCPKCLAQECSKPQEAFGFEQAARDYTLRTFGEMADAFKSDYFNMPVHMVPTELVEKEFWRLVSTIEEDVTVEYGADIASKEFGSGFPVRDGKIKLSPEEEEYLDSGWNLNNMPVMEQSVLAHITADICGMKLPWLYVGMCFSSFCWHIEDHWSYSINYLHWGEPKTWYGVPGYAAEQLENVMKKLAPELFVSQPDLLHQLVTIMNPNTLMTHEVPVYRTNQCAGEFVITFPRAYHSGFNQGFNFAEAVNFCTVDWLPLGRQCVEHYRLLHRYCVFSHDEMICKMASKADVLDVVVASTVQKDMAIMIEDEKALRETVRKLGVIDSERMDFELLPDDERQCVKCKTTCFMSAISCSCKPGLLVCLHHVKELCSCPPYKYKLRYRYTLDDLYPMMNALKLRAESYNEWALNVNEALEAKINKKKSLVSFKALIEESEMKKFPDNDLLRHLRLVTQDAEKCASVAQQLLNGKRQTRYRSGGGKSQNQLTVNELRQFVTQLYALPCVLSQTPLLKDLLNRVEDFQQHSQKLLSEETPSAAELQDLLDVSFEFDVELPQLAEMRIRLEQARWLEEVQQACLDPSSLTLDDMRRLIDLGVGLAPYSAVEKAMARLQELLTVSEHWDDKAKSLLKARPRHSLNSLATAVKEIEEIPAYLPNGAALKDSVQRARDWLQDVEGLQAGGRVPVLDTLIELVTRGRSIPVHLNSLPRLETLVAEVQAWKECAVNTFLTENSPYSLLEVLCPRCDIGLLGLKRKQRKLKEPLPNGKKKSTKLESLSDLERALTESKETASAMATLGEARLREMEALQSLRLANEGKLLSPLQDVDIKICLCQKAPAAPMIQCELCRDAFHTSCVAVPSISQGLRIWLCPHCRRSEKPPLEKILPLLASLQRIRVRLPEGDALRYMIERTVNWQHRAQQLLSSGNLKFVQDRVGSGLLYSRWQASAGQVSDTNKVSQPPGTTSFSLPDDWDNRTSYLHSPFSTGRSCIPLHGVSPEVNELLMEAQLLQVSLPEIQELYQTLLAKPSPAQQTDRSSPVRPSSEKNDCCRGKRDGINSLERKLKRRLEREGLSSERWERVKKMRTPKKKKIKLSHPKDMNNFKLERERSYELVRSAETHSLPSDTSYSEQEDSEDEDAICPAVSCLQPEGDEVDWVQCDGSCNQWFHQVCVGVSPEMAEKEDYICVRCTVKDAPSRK

As for `CNC(=O)c1cc(Oc2ccc(NC(=O)Nc3ccc(Cl)c(C(F)(F)F)c3)cc2)ccn1`, the Potency was 25.5 µM (active) in experiment [1], 7.58 µM (active) in experiment [2], 33.9 µM (active) in [3] and 16.5 µM (active) in experiment [5]. Besides, the Potency entry in experiment [4] and in [8] was “inactive” in each case. Moreover, the result in [6], in [7] and in experiment [9] was inactive.
As for `Nc1nc(=S)c2[nH]cnc2[nH]1`, the Potency result in [2], in [3], in experiment [4], in [5] and in experiment [8] was “inactive” throughout. Besides, the Potency in [10] was 4.15 µM (active) and 3.3 µM (active). The call in [6] and in experiment [7] was inactive.
Consider `CCOCC(O)COc1ccc(NC(=O)CC[S+](C)C)cc1` (centres undefined), for which the Potency result in experiment [4], in [5] and in experiment [8] was “inactive” in each case. The result in experiment [6] and in [7] was inactive.
With `NC(=O)c1cccnc1`, the Potency result in [4], in [5] and in experiment [8] was “inactive” each time. Besides, the call in experiment [6] and in [7] was inactive.
Take `CCn1cc(C(=O)O)c(=O)c2cc(F)c(N3CCNCC3)cc21`: the Potency result in [2], in experiment [3], in experiment [10], in experiment [4], in experiment [5] and in experiment [8] was “inactive” in each case. Besides, the outcome in experiment [6], in [7] and in experiment [9] was inactive.
For `CCCCS(=N)(=O)CCC(N)C(=O)O` (centres undefined), the activity, negative = inhibition in [11] was -3.95%. The call in experiment [12], in experiment [13], in experiment [14] and in [15] was inactive. Also, the Potency entry in experiment [5] and in [8] was “inactive” each time.
Turning to `CCN1CCCC1CNC(=O)c1cc(S(N)(=O)=O)ccc1OC` (centres undefined), the activity, negative = inhibition in experiment [11] is 2.22%. Also, the result in experiment [12], in experiment [13], in [14], in experiment [15] and in experiment [9] was inactive. For the same compound, the Potency result in [8] is “inactive”.
As to `CC(C)(Sc1cc(C(C)(C)C)c(O)c(C(C)(C)C)c1)Sc1cc(C(C)(C)C)c(O)c(C(C)(C)C)c1`, the Potency entry in experiment [1], in [4], in [5], in [8] and in experiment [17] was “inactive” in each case. Besides, the activity change, negative = inhibition in experiment [10] is -19.1% [at 0.566 µM]. Moreover, the call in experiment [6], in experiment [7], in experiment [9] and in experiment [16] was inactive.
For `CC(C)(C)NC(=O)[C@H]1CC[C@H]2[C@@H]3CC[C@H]4NC(=O)C=C[C@]4(C)[C@H]3CC[C@]12C`, the Potency result in [4], in experiment [5] and in experiment [8] was “inactive” throughout. In addition, the outcome in experiment [6] and in experiment [7] was inactive.
Turning to `O=P(O)(O)C(O)(Cc1cccnc1)P(=O)(O)O`, the Potency result in [4], in [5] and in experiment [8] was “inactive” each time. Further, the result in [6] and in experiment [7] was inactive.
In the case of `Nc1nc(F)nc2c1ncn2[C@@H]1O[C@H](CO)[C@@H](O)[C@@H]1O`, the Potency entry in experiment [4], in experiment [5] and in [8] was “inactive” each time. The result in [6] and in [7] was inactive.
On to `CC1CC2C3CCC4=CC(=O)C=C[C@]4(C)[C@@]3(F)[C@@H](O)C[C@]2(C)[C@@]1(O)C(=O)CO` (some centres undefined), for which the activity, negative = inhibition in experiment [11] is -6.72%. The call in experiment [12], in experiment [13], in experiment [14] and in experiment [15] was inactive. Besides, the Potency entry in [8] is “inactive”.
For `OCc1ccc(-c2nn(Cc3ccccc3)c3ccccc23)o1`, the Potency entry in experiment [2], in experiment [5] and in [8] was “inactive” each time. Also, the Potency in experiment [3] was 11.7 µM (active). Further, the call in experiment [12], in experiment [13], in experiment [14] and in experiment [15] was inactive.

(Values after PubChem BioAssay (NCATS).)
